Test systems include SK-MEL-2 melanoma; EKVX NSCLC; SN12C renal; UO-31 renal; TK-10 renal; A498 renal; MOLT-4 leukemia; SR leukemia; RPMI-8226 leukemia; OVCAR-8 ovarian; OVCAR-5 ovarian; OVCAR-4 ovarian; SK-OV-3 ovarian; IGROV1 ovarian; OVCAR-3 ovarian; HS 578T breast; NCI/ADR-RES ovarian; CCRF-CEM leukemia.
Assay in all cases: NCI-60 one-dose screen, 48 h (100 = growth as untreated, 0 = no growth, -100 = all killed)
Conditions in all cases: 10 µM unless noted

Compounds without any hit were thinned out: in the full panel of roughly 83,000, 20% have a hit.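 Percent growth is the endpoint: 0 to 100 indicates growth inhibition (40 means 60% inhibition), 0 means no net growth, and negative values indicate cell death.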 Unmarked numbers belong to inactive results. The source made the active and inactive calls. How the source made its calls: active means growth percent below 10; inactive means the rest.

In the case of `CNCCCOc1c(Br)cc(CCNC(=O)/C(Cc2cc(Br)c(OC)c(Br)c2)=N/O)cc1Br`, the growth in the experiment with SK-MEL-2 melanoma was -54.7% (active); in the experiment on EKVX NSCLC, 26.3%; in the experiment with SN12C renal, -74% (active); in the experiment on UO-31 renal, -44.9% (active); in the experiment on TK-10 renal, 34.7%; in the experiment on A498 renal, 31.9%. Moreover, the growth is -17.4% (active) with MOLT-4 leukemia; -57% (active) in the experiment on SR leukemia; -30.7% (active) in the experiment with RPMI-8226 leukemia; 2.04% (active) with OVCAR-8 ovarian; 36.2% in the experiment with OVCAR-5 ovarian; 14.3% in the experiment with OVCAR-4 ovarian. Further, the growth in the experiment with SK-OV-3 ovarian was 37.2%; in the experiment on IGROV1 ovarian it was 6.03% (active); in the experiment on OVCAR-3 ovarian, -25.4% (active); in the experiment with HS 578T breast, -17.9% (active); with NCI/ADR-RES ovarian it was 9.44% (active).

Take `NC(=S)NNC1CCCCC1`: the growth with SK-MEL-2 melanoma was 97.3%; in the experiment on EKVX NSCLC, 89.9%; in the experiment with SN12C renal it was 95.7%; with UO-31 renal, 72.6%; with TK-10 renal, 97.2%; with A498 renal, 100%. Further, the growth was 84.9% in the experiment with CCRF-CEM leukemia; 70.9% in the experiment on MOLT-4 leukemia; 99.1% in the experiment on SR leukemia; 93.9% in the experiment on RPMI-8226 leukemia; 91.2% in the experiment on OVCAR-8 ovarian; 102% in the experiment on OVCAR-5 ovarian. For the same compound, the growth in the experiment with OVCAR-4 ovarian is 91.1%; in the experiment with SK-OV-3 ovarian, 93.3%; with IGROV1 ovarian, 96.4%; in the experiment on HS 578T breast, 101%.

Consider `Cc1c(F)cccc1NC(=O)c1sc2nc3c(cc2c1N)CCCCC3`, for which the growth with SK-MEL-2 melanoma was 40.7%; in the experiment with EKVX NSCLC it was 64.7%; with SN12C renal it was 84.6%; in the experiment with UO-31 renal, 72.7%; in the experiment on TK-10 renal, 85.3%; in the experiment on A498 renal it was 33.7%. The growth in the experiment with CCRF-CEM leukemia is 23.6%; in the experiment with MOLT-4 leukemia it was 30.7%; in the experiment with RPMI-8226 leukemia, 35.3%; in the experiment on OVCAR-8 ovarian, 80.3%; in the experiment on OVCAR-5 ovarian it was 90.1%; in the experiment with OVCAR-4 ovarian, 75.6%. The growth with SK-OV-3 ovarian is 66.2%; in the experiment with IGROV1 ovarian, 53.7%; in the experiment with OVCAR-3 ovarian, 34.6%; with HS 578T breast, 54.3%.

In the case of `CCNc1ncnc2n[nH]nc12`, the growth with SK-MEL-2 melanoma is 104%; in the experiment with EKVX NSCLC it was 94.7%; with SN12C renal, 102%; in the experiment on UO-31 renal, 98.4%; with TK-10 renal, 91.9%; in the experiment with A498 renal it was 102%. Also, the growth with CCRF-CEM leukemia is 87.5%; in the experiment with MOLT-4 leukemia, 100%; in the experiment on SR leukemia, 94%; with RPMI-8226 leukemia, 95.5%; with OVCAR-8 ovarian it was 99.6%; with OVCAR-5 ovarian, 103%. Moreover, the growth with OVCAR-4 ovarian was 94.7%; with IGROV1 ovarian, 111%; with OVCAR-3 ovarian, 106%; in the experiment on HS 578T breast, 103%; with NCI/ADR-RES ovarian, 108%.

Regarding `Cc1cc(-c2ccccc2)nc2ccccc12`, the growth is 109% in the experiment with SK-MEL-2 melanoma; 81.1% in the experiment with EKVX NSCLC; 104% in the experiment with SN12C renal; 77% with UO-31 renal; 135% in the experiment on TK-10 renal; 106% in the experiment on A498 renal. Further, the growth with CCRF-CEM leukemia is 84.9%; with MOLT-4 leukemia it was 91.5%; in the experiment with SR leukemia, 97.1%; in the experiment with RPMI-8226 leukemia it was 83.3%; in the experiment with OVCAR-8 ovarian, 98.1%; in the experiment with OVCAR-5 ovarian, 115%. Also, the growth in the experiment with OVCAR-4 ovarian was 90.1%; in the experiment on SK-OV-3 ovarian it was 74.9%; with IGROV1 ovarian, 92.5%; with HS 578T breast, 97.3%; in the experiment on NCI/ADR-RES ovarian, 102%.

Regarding `Cc1c(Cl)ccc2c(C(=O)Cl)cc(-c3ccccc3)nc12`, the growth was 106% in the experiment on SK-MEL-2 melanoma; 95.6% in the experiment on EKVX NSCLC; 99.9% in the experiment with SN12C renal; 90.1% in the experiment on UO-31 renal; 105% in the experiment on TK-10 renal; 84.4% with A498 renal. In addition, the growth in the experiment on CCRF-CEM leukemia was 88.1%; with MOLT-4 leukemia, 96.2%; in the experiment on SR leukemia, 91.8%; with RPMI-8226 leukemia, 92.2%; in the experiment on OVCAR-8 ovarian, 99.7%; in the experiment with OVCAR-5 ovarian, 97.1%. Moreover, the growth in the experiment with OVCAR-4 ovarian is 88.5%; in the experiment on SK-OV-3 ovarian, 99.4%; with IGROV1 ovarian it was 107%; with OVCAR-3 ovarian, 104%; in the experiment with HS 578T breast, 98.9%; in the experiment on NCI/ADR-RES ovarian, 101%.

Turning to `CCCCCC/C=N/Nc1ccc([N+](=O)[O-])cn1`, the growth was 89.6% in the experiment on SK-MEL-2 melanoma; 101% with EKVX NSCLC; 110% in the experiment with SN12C renal; 84.6% in the experiment on UO-31 renal; 94.8% in the experiment on TK-10 renal; 103% in the experiment with A498 renal. The growth in the experiment with CCRF-CEM leukemia was 100%; in the experiment with MOLT-4 leukemia, 103%; in the experiment with SR leukemia, 89.4%; in the experiment with RPMI-8226 leukemia, 105%; in the experiment with OVCAR-8 ovarian it was 110%; in the experiment on OVCAR-5 ovarian it was 100%. Also, the growth was 118% in the experiment on OVCAR-4 ovarian; 105% in the experiment with IGROV1 ovarian; 103% with OVCAR-3 ovarian; 108% in the experiment on HS 578T breast; 102% with NCI/ADR-RES ovarian.

Regarding `O=S(=O)(O)c1ccc(F)cc1`, the growth with SK-MEL-2 melanoma was 93.6%; in the experiment with EKVX NSCLC, 101%; in the experiment with SN12C renal, 111%; in the experiment with UO-31 renal, 86.4%; with TK-10 renal it was 90.2%; with A498 renal, 101%. Further, the growth in the experiment on CCRF-CEM leukemia is 90.6%; in the experiment on MOLT-4 leukemia it was 98.5%; in the experiment on SR leukemia it was 101%; with RPMI-8226 leukemia it was 100%; with OVCAR-8 ovarian, 116%; in the experiment with OVCAR-5 ovarian, 111%. Moreover, the growth was 105% with OVCAR-4 ovarian; 98.8% with IGROV1 ovarian; 106% in the experiment on OVCAR-3 ovarian; 102% with HS 578T breast; 104% with NCI/ADR-RES ovarian.

Consider `FC(F)(F)c1cccc([Si](F)(c2cccc(C(F)(F)F)c2)c2cccc(C(F)(F)F)c2)c1`, for which the growth in the experiment on SK-MEL-2 melanoma was 87.6%; with EKVX NSCLC, 66.1%; with SN12C renal, 74%; with UO-31 renal, 49%; in the experiment with TK-10 renal, 73.9%; with A498 renal, 90.4%. For the same compound, the growth in the experiment on CCRF-CEM leukemia is 65.5%; in the experiment on MOLT-4 leukemia it was 61.6%; with SR leukemia it was 74%; in the experiment on RPMI-8226 leukemia, 52.3%; with OVCAR-8 ovarian, 91.5%; with OVCAR-5 ovarian, 91.3%. The growth with OVCAR-4 ovarian was 65.9%; in the experiment on SK-OV-3 ovarian it was 99%; with IGROV1 ovarian it was 82.5%; with HS 578T breast, 85.3%; in the experiment with NCI/ADR-RES ovarian, 72.6%.

The values above are taken from PubChem BioAssay (NCI).
